# Source: PubChem BioAssay (EPA / NIEHS)
# Inconclusive results are not listed. Active and inactive are the calls of the source. Rule for the calls: active = hit-call score of the fitted dose curve at least 0.9, where 1 is the maximum; inconclusive = response in the unintended direction; inactive = score below 0.9.
# Target: Retinoic acid receptor RXR-alpha (Homo sapiens) (UniProt P19793)
# Test: OT_NURR1_NURR1RXRa_1440: Odyssey Thera (OT) 24-hour HEK293T Protein Complementation Assay for Nurr1/retinoid X receptor (RXR) (AID 2283386)
# Procedure: OT_NURR1_NURR1RXRa_1440 is a cell-based assay that uses HEK293T, a human kidney cell line, with measurements taken at 24 hours after chemical dosing in a 384-well plate.OT_NURR1_NURR1RXRa_1440 is one of one assay component(s) measured or calculated from the OT_NURR1_NURR1RXRa_1440 assay. It is designed to make measurements of protein fragment complementation, a form of binding reporter, as detected with fluorescence intensity signals by Protein-fragment Complementation technology.Data from the assay component OT_NURR1_NURR1RXRa_1440 was analyzed into 1 assay endpoint. This assay endpoint, OT_NURR1_NURR1RXRa_1440, was analyzed in the positive analysis fitting direction relative to DMSO as the negative control and baseline of activity. Using a type of binding reporter, measures of receptor for gain-of-signal activity can be used to understand the binding at the pathway-level as they relate to the gene RXRA. Furthermore, this assay endpoint can be referred to as a primary readout, because the performed assay has only produced 1 assay endpoint. To generalize the intended target to other relatable targets, this assay endpoint is annotated to the nuclear receptor intended target family, where the subfamily is non-steroidal.
# Protein-fragment complementation assay, or PCA, is a method for the identification and quantification of protein-protein interactions. In the PCA, the proteins of interest ("bait" and "prey") are each covalently linked to fragments of a third protein (e.g. DHFR, which acts as a "reporter"). Interaction between the bait and the prey proteins brings the fragments of the reporter protein in close proximity to allow them to form a functional reporter protein whose activity can be measured.
# Retinoic acid receptor RXR-alpha (Homo sapiens), sequence (P19793 whole entry, looked up): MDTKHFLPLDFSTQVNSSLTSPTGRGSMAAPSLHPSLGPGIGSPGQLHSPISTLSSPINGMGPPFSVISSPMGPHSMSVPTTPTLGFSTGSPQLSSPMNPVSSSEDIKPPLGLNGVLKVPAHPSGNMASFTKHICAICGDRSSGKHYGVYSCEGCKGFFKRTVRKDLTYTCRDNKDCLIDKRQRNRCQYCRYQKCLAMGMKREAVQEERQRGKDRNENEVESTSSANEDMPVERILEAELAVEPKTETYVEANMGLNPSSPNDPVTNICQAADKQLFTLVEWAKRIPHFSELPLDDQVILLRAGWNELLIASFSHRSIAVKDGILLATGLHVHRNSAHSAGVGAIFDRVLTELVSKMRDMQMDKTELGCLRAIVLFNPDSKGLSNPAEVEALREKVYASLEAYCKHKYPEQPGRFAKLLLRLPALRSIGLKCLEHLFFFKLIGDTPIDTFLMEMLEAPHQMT
Compound,outcome,AC50
O=c1c(O)c(-c2ccc(O)cc2O)oc2cc(O)cc(O)c12,inactive,–
CCCCCC[C@@H](O)C/C=C\CCCCCCCC(=O)OCC(O)CO (stereo not given in full),inactive,–
CCC1COC(=O)O1 (stereo not given),inactive,–
CCCCCCCO,inactive,–
O=C(O)/C=C/c1ccccc1,inactive,–
CCCC(CC)c1ccccc1 (stereo not given),inactive,–
O=C(OCc1ccccc1)c1ccc(O)cc1,–,69.9 µM (active)
CC(=O)OC(C)c1ccccc1 (stereo not given),inactive,–
O=C(O)CCC(=O)O,inactive,–
CCOC(=O)c1ccc(C)cc1,inactive,–
CCCCCCCCC(CO)CCCCCC (stereo not given),inactive,–
Cc1ccc([N+](=O)[O-])cc1N,inactive,–
CC(=O)OC1CCCCC1C(C)(C)C (stereo not given),inactive,–
C[Si]1(C)O[Si](C)(C)O[Si](C)(C)O[Si](C)(C)O[Si](C)(C)O1,inactive,–
CCCCC(=O)O,inactive,–
CCc1occc(=O)c1O,inactive,–
CN(C)c1ccc2nc3ccc(=[N+](C)C)cc-3sc2c1,–,15.3 µM (active)
C1CNCCN1,inactive,–
C/C=C/C=C/CCCCCCCO,–,5.06 µM (active)
CCCCC(CC)COC(=O)/C=C/c1ccc(OC)cc1 (stereo not given),inactive,–

Compound,outcome,AC50
Cc1c(C(=O)c2c[nH]n(C)c2=O)ccc(S(C)(=O)=O)c1C1=NOCC1,inactive,–
Fc1ccc(Br)cc1,inactive,–
CCCCCCCCCC[N+](C)(CCCCCCCCCC)CCC[Si](OC)(OC)OC,–,11.6 µM (active)
CC(C)(C)N,inactive,–
CCCCCCC=O,inactive,–
O=C(O)c1cc(O)c2ccccc2c1O,inactive,–
CCCCCCCCCCCCCCCCCCOS(=O)(=O)O,inactive,–
CC(CCC(=O)O)(c1ccc(O)cc1)c1ccc(O)cc1,inactive,–
CC1=CC=C(C(C)C)CC1,inactive,–
CCCCC(CC)COS(=O)(=O)O (stereo not given),inactive,–
CCCCCCCOC(=O)c1ccc(O)cc1,–,90.7 µM (active)
CCCCC(C=O)CC (stereo not given),inactive,–
CCOC(=O)c1ccccc1C,inactive,–
CN(C)Cc1cc(CN(C)C)c(O)c(CN(C)C)c1,inactive,–
C=C[C@@]1(C)CC(=O)[C@]2(O)[C@@]3(C)[C@@H](O)CCC(C)(C)[C@@H]3[C@H](O)[C@H](OC(C)=O)[C@@]2(C)O1,–,0.396 µM (active)
Oc1ccc(-c2ccccc2)c(Cl)c1,–,69.5 µM (active)
O=C(OCCc1ccccc1)c1ccccc1,inactive,–
CCCCCCO,inactive,–
CCCCCCOC(=O)CCCCC(=O)OCCCCCC,inactive,–
CCc1cccc(C)c1N,inactive,–
